Consider 23 molecules from PubChem BioAssay.

The source made the active and inactive calls.

The subject of assay [1] is XIP peptide (Xip251-270) binding. Briefly: small-molecule binders of XIP peptide, primary screen, biochemical, small-molecule microarray, fluorescence 635/667 nm, 0.1 µg/mL protein (AID 1182). To be noted: fluorescent protein binding, 635 nm, higher = more signal, called active from +8 up or from −8 down.
In a further assay the test system is XIP peptide (Xip251-270). Nature of the assay: small-molecule binders of XIP peptide, primary screen, biochemical, small-molecule microarray, fluorescence 635/667 nm, 0.5 µg/mL protein (AID 1183). To be noted: small-molecule microarray binding, fluorescence 635 nm; higher = more signal.
A short description of assay [2]: Plasmodium falciparum growth inhibition, primary screen, strain 3D7, DAPI fluorescence, 100 nL (AID 1184).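 Note: parasites grown inside human red blood cells in medium with human serum.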 To be noted: P. falciparum 3D7 growth, 3 d, higher = more signal.
Assay [3] deals with Homeobox protein Hox-A13 (Mus musculus) (UniProt Q62424). Briefly: inhibitors of HoxA13-DNA binding, primary screen, biochemical, fluorescence polarization, labeled oligonucleotide (AID 1185). To be noted: 15 min, higher = more signal, called active from +8 up or from −8 down.
Sequence of Homeobox protein Hox-A13 (Mus musculus) (Q62424 whole entry, looked up): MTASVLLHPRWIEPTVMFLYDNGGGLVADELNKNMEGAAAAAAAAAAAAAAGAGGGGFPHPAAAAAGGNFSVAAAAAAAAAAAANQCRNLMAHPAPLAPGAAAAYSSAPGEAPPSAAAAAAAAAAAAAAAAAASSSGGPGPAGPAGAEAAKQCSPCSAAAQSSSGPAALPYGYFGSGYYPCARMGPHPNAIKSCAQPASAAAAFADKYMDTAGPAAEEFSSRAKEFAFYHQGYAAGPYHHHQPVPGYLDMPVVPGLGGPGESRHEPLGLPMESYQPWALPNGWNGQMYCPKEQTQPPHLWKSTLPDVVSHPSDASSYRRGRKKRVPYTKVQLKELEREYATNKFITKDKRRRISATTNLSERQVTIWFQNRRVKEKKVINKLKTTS

As for `C=CC[C@@H]1C=C[C@H](ON=C2c3cc(OC)ccc3O[C@H](c3cccc(OC)c3)[C@H]2O)[C@@H](CO)O1`, the composite z-score in assay [1] was 0.0897 (inactive); in the assay on XIP peptide (Xip251-270), -0.479. Further, the z-score in assay [2] was 0.888; in assay [3] it was -5.69 (inactive).
With `CCOC(=O)[C@H](CC(C)C)NC(=O)CCC1CC(OC(=O)NCc2cccc3ccccc23)CC2(CCCC(COC(=O)NCCN3CCOCC3)O2)O1` (some centres not stated), the results for the composite z-score (in assay [1]; with XIP peptide (Xip251-270)) were 0.0634 (inactive) and 0.464, respectively. The figures for the z-score in assay [2] and in assay [3] were -1.71 and -4.01 (inactive), respectively.
Regarding `CO[C@@H]1COC(=O)CC=C[C@@H](C)[C@H](OC)COC(=O)[C@H](COCc2ccccc2)NC(=O)CC=C[C@H]1C`, the composite z-score was 0.025 (inactive) in assay [1] and -0.988 in the assay with XIP peptide (Xip251-270). Besides, the z-score is -0.17 in assay [2] and -1.64 (inactive) in assay [3].
Take `COC(=O)[C@H](C)NC(=O)CCC1CC(OC(=O)NCc2ccc3c(c2)OCO3)CC2(CCCC(COC(=O)NCCOc3ccccc3)O2)O1` (some centres not stated): the results for the composite z-score (in assay [1]; in the assay with XIP peptide (Xip251-270)) were -0.045 (inactive) and 0.588, respectively. In addition, the z-score in assay [2] is -1.79; in assay [3] it was -2.45 (inactive).
Take `C[C@H]1Cc2c(-c3ccccc3)nc3c(c2CO1)CN(CCOc1ccccc1)CC3`: the composite z-score in assay [1] was 0.15 (inactive); in the assay with XIP peptide (Xip251-270), 0.771. The figures for the z-score in assay [2] and in assay [3] were 1.18 and -5.41 (inactive), respectively.
Turning to `CCOC(=O)CCN1C(=O)[C@H]2[C@H]3[C@H](O)[C@H](O)CC(=O)[C@H]3CC[C@H]2C1=O`, the results for the composite z-score (in assay [1]; with XIP peptide (Xip251-270)) were -0.245 (inactive) and 0.23, respectively. For the same molecule, the z-score in assay [2] is -1.18; in assay [3], 0.804 (inactive).
As for `O=C(NN=C1C[C@@H](O)[C@@H](O)[C@@H]2[C@@H]3C(=O)N(c4cccc(Oc5ccccc5)c4)C(=O)[C@@H]3CC[C@@H]12)OCc1ccccc1`, the composite z-score in assay [1] was -0.0987 (inactive); with XIP peptide (Xip251-270), 0.381. In addition, the z-score is -0.763 in assay [2] and -4.96 (inactive) in assay [3].
`CCOC(=O)NN=C1C[C@@H](O)[C@@H](O)[C@@H]2[C@@H]3C(=O)N(C4CCCCC4)C(=O)[C@@H]3CC[C@H]12`: the values for the composite z-score (in assay [1]; in the assay on XIP peptide (Xip251-270)) were 0.67 (inactive) and 0.485, respectively. The z-score in assay [2] is -1.68; in assay [3], -1.77 (inactive).
As to `CO[C@H]1COC(=O)[C@H](C)NC(=O)[C@@H](C)COC(=O)CC=C[C@@H]1C`, the composite z-score in assay [1] is 0.166 (inactive); with XIP peptide (Xip251-270), 0.518. Besides, the z-score was 0.336 in assay [2] and -0.467 (inactive) in assay [3].
On to `COc1ccc(COC(=O)NN=C2C[C@@H](O)[C@@H](O)[C@@H]3[C@@H]4C(=O)N(c5ccc(F)cc5F)C(=O)[C@@H]4CC[C@@H]23)cc1`, for which the values for the composite z-score (in assay [1]; in the assay with XIP peptide (Xip251-270)) were -0.413 (inactive) and -0.0386, respectively. Moreover, the z-score in assay [2] was -0.351; in assay [3] it was -3.33 (inactive).
Consider `CC(C)=NOCc1cccc(-c2cc(-c3ccccc3)no2)c1`, for which the composite z-score in assay [1] is 1.13 (inactive); in the assay on XIP peptide (Xip251-270), 0.326. The z-score in assay [2] was 2.06; in assay [3], 0.515 (inactive).
With `C#CCCCON=C1C[C@@H](O)[C@@H](O)[C@@H]2[C@@H]3C(=O)N(CCC(=O)OCC)C(=O)[C@@H]3CC[C@@H]12`, the composite z-score in assay [1] was -0.349 (inactive); in the assay on XIP peptide (Xip251-270), 0.365. The z-score in assay [2] is 0.165; in assay [3] it was -5.09 (inactive).
For `CCc1cc2c(nc1CC)CCN(CCC(C)=NOC[C@@H](O)COCc1ccco1)C2`, the values for the composite z-score (in assay [1]; in the assay on XIP peptide (Xip251-270)) were 2.62 (inactive) and 0.679, respectively. Besides, the z-score in assay [2] was 0.15; in assay [3], -6.02 (inactive).
As for `CC(C)[C@@H](OCc1ccccc1)[C@H](C)C=NO[C@H](C)c1cn([C@H](CO)Cc2ccccc2)nn1`, the values for the composite z-score (in assay [1]; with XIP peptide (Xip251-270)) were -0.2 (inactive) and 0.353, respectively. In addition, the z-score in assay [2] is 0.325; in assay [3] it was -4.42 (inactive).
The matching figures for `COC(=O)[C@H](C)NC(=O)[C@@H](C)CO`: 0.316 (inactive), 0.332, -0.613 and -1.61 (inactive).
Consider `O=C1[C@H]2[C@H]3[C@H](O)[C@H](O)CC(=NO[C@@H]4O[C@H](CO)[C@@H](O)[C@H](O)[C@H]4O)[C@@H]3CC[C@H]2C(=O)N1Cc1ccccc1`, for which the composite z-score in assay [1] is 0.0711 (inactive); in the assay on XIP peptide (Xip251-270), 0.216. The z-score in assay [2] is -0.165; in assay [3], 0.638 (inactive).
The matching figures for `COc1ccc(O[C@H]2C=C[C@@H](c3ccccc3)O[C@@H]2CON=C[C@@H](C)[C@H](OCc2ccccc2)C(C)C)cc1`: 0.0702 (inactive), -0.126, -0.118 and -0.538 (inactive).
Take `O=C1C[C@@H](O)[C@@H](O)[C@@H]2[C@@H]3C(=O)N(C4CCCCC4)C(=O)[C@@H]3CC[C@H]12`: the composite z-score in assay [1] is -0.149 (inactive); in the assay on XIP peptide (Xip251-270), 0.349. For the same molecule, the results for the z-score in assay [2] and in assay [3] were 0.266 and 0.34 (inactive), respectively.
For the molecule `CCOC(=O)[C@H](CC(C)C)NC(=O)CCC1CC(OC(=O)NCCc2ccc(F)cc2)CC2(CCCC(COC(=O)NCc3ccccc3)O2)O1` (some centres not stated), the values for the composite z-score (in assay [1]; with XIP peptide (Xip251-270)) were 0.137 (inactive) and 0.461, respectively. Also, the z-score is -2.06 in assay [2] and -7.01 (inactive) in assay [3].
In the same order, the values of `CC(C)[C@H](NC(=O)OC(C)(C)C)[C@@H](O)CC(=O)OC(C)(C)C` are -0.182 (inactive), -0.4, -1.75 and -0.799 (inactive).
Regarding `O=C1[C@H]2[C@H]3[C@H](O)[C@H](O)CC(=NOC[C@@H](O)COCc4ccco4)[C@H]3CC[C@H]2C(=O)N1C1CCCCC1`, the composite z-score in assay [1] was -0.26 (inactive); in the assay with XIP peptide (Xip251-270), -0.37. Moreover, the z-score was -1.24 in assay [2] and -0.271 (inactive) in assay [3].
As for `CCOC(=O)CCN1C(=O)[C@H]2[C@H]3[C@H](O)[C@H](O)CC(=NOC[C@@H](O)COCc4ccco4)[C@@H]3CC[C@H]2C1=O`, the composite z-score was -0.159 (inactive) in assay [1] and 0.807 with XIP peptide (Xip251-270). Moreover, the z-score in assay [2] is 1.93; in assay [3], -0.692 (inactive).
In the same order, the values of `COc1ccc(-c2ccc3c(n2)CCCN3CC(O)CN2CCCc3nc(C)c(C)cc32)cc1` (configuration not stated) are 2.32 (inactive), 0.79, 0.618 and -9.12 (active).
